Compounds without any hit were thinned out: in the full panel of roughly 79,000, 15% have a hit. No stated cut-off is given here; in the data, active means growth inhibition above about 70%; inactive means the rest.
Tests used:
[1] = NCI Yeast Anticancer Drug Screen. Data for the rad50 strain (AID 155);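 further: 0% = growth of vehicle-only cultures of the same strain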; conditions: S. cerevisiae rad50 strain growth inhibition; at 50.0 µM; active compounds read high
Outline: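 Genetically altered yeast (DNA repair pathway); compound treatment; growth inhibition vs vehicle ctrl.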

[2] = NCI Yeast Anticancer Drug Screen. Data for the mec2-1 strain (AID 157); conditions: S. cerevisiae mec2-1 strain, at 50.0 µM, active compounds read high
Outline: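 Mutant yeast (mec2-1) grown with compound; growth inhibition relative to vehicle control reported.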

[3] = NCI Yeast Anticancer Drug Screen. Data for the sgs1 mgt1 strain (AID 161);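 further: 0% = growth of cultures given vehicle only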; conditions: S. cerevisiae sgs1 mgt1 strain, at 50.0 µM, active compounds read high
Outline: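 Yeast cells carrying a defined DNA-repair defect were exposed to test compounds. Growth inhibition was measured relative to vehicle-treated controls.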

[4] = NCI Yeast Anticancer Drug Screen. Data for the cln2 rad14 strain (AID 165);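 further: 0% = growth equal to vehicle treated cultures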; conditions: S. cerevisiae cln2 rad14 strain, at 50.0 µM, active compounds read high
Outline: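 Readout is yeast growth inhibition versus vehicle-treated controls, using a strain with cln2 and rad14 alterations exposed to compound.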

[5] = NCI Yeast Anticancer Drug Screen. Data for the bub3 strain (AID 167); conditions: S. cerevisiae bub3 mutant strain, at 50.0 µM, active compounds read high
Outline: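 Yeast carrying a defined mutation is treated with each compound, and growth is compared with that of vehicle-exposed cells to give inhibition.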

[6] = NCI Yeast Anticancer Drug Screen. Data for the mlh1 rad18 strain (AID 175); conditions: S. cerevisiae mlh1 rad18 strain growth inhibition; at 50.0 µM; active compounds read high
Outline: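 Genetically defined yeast (DNA repair-deficient) exposed to compounds; growth inhibition determined relative to vehicle.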

Measured: growth inhibition

CCCCOC(=O)CCCCCCCCC(=O)OCCCC
inactive: [1] 23.6% | [2] -9% | [3] 2.05% | [4] -14.1% | [5] 0.2% | [6] 28.4%

COc1ccc(C2c3cc4c(cc3OC(Nc3ccccc3)C2C)OCO4)cc1 (stereo unspecified)
inactive: [1] 9% | [2] 9.95% | [3] 30% | [4] 43.8% | [5] 27.1% | [6] 33.6%

Cc1cccc2c(N)c3cccc(C(=O)NCC[N+](C)(C)[O-])c3nc12
inactive: [1] 8.7% | [2] -13.3% | [3] 11.1% | [4] 31% | [5] 18.4% | [6] 20.6%

CCCCSc1n[nH]c(=O)nc1N
inactive: [1] -5.5% | [2] -7.95% | [3] -3.1% | [4] -11.3% | [5] -11.6% | [6] 3.9%

Cc1ccc2nnc(NS(=O)(=O)c3cc(C)c(Cl)cc3S)n2n1
inactive: [1] -30.3% | [2] -7.75% | [3] -24.9% | [4] -16.9% | [5] -0.9% | [6] -25.4%

NC(=O)c1csc([C@@H](O)Cc2ccccc2)n1
inactive: [1] -2.25% | [2] 3.5% | [3] 7.5% | [4] -7.7% | [5] 8.35% | [6] 7.95%

CC(=O)N/C(=C/c1ccccc1)C(=O)NC(C)(C)C
inactive: [1] -13.1% | [2] -6.15% | [3] -9.85% | [4] -4.25% | [5] 1.2% | [6] 0.05%

CC1(C)N=C(N)N=C(N)N1c1cccc(CSc2ccccc2)c1
inactive: [1] -14.2% | [2] -11.8% | [3] -20.8% | [4] 7.2% | [5] -18.1% | [6] -19.6%

N#CCCN(CCC#N)c1ccc(/C=C2\N=C(CN3C(=O)c4ccccc4C3=O)OC2=O)cc1
inactive: [1] -20.1% | [2] 4.25% | [3] 7.05% | [4] 11.3% | [5] 0.05% | [6] 7.55%

C#CC(C)(C)OCC(O)CCl (stereo unspecified)
inactive: [1] 1.85% | [2] 5.65% | [3] 1.65% | [4] -28.8% | [5] -15.4% | [6] 2.45%

COCCCNC(=O)C1=C(C)NC(C)=C(C(=O)NCCCOC)C1
inactive: [1] -49% | [2] -64.2% | [3] -10.7% | [4] 3.6% | [5] -11.2% | [6] -50.6%

COc1cccc(C2N(Cc3ccccc3OC)CCCN2Cc2ccccc2OC)c1
inactive: [1] 8.15% | [2] 11.8% | [3] 29.5% | [4] 21.8% | [5] -5.8% | [6] 8%

Cc1ccc2nc(N(C)C)nc-2c2[nH]c(=O)[nH]c12
inactive: [1] -28.9% | [2] -31.6% | [3] -12.2% | [4] 3.9% | [5] -28.9% | [6] -19.3%

CN1N(c2ccccc2)C(=O)C2=NC=C(C(=O)c3ccccc3)C(=N)C21C (stereo unspecified)
inactive: [1] 6.2% | [2] -1.6% | [3] 22.1% | [4] 19.9% | [5] 7.7% | [6] 16.8%

CSc1c(C)n([O-])c2ccccc2[n+]1=O
inactive: [1] 23.1% | [2] 26.1% | [3] 8.85% | [4] -20.5% | [5] 26.1% | [6] 5.4%

CC(C)(C)OC(=O)C(N)Cc1ccccc1 (stereo unspecified)
inactive: [1] -5.8% | [2] -6.6% | [3] 20.9% | [4] 0.35% | [5] 3.35% | [6] -22.6%

CCCCCNC(=O)Nc1cccc(Cl)c1C
inactive: [1] -1.4% | [2] 6.75% | [3] 3.55% | [4] 11.4% | [5] 16.6% | [6] -20.6%

COc1cccc(C2CC(C)(O)Oc3cc4c(cc32)OCO4)c1O (stereo unspecified)
inactive: [1] 9.15% | [2] -8.25% | [3] -9.45% | [4] 12.1% | [5] 23.3% | [6] 6.65%

CC(C)(Br)C(=O)N1CCN(C(c2ccccc2)c2ccccc2)CC1
inactive: [1] 3.15% | [2] 8.2% | [3] 2.3% | [4] -0.15% | [5] -0.3% | [6] 14.7%

COC(=O)c1cc(-c2ccc3ccccc3c2)[nH]c(=O)c1C#N
inactive: [1] 34.4% | [2] 35.2% | [3] 65.6% | [4] 46.9% | [5] 23.2% | [6] 67.3%

O=C1c2ccccc2-c2ccc(I)cc21
inactive: [1] 5.15% | [2] -1.7% | [3] 2.25% | [4] -17.6% | [5] 8.45% | [6] 26.2%

— PubChem BioAssay (NCI)
